PubChem BioAssay
For part of these data: Potency and affinity values are given separately. The source made the active and inactive calls.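 The calls were made as follows, unless noted: active = fluorescence ratio normalized to control raised more than 50% in primary screen plus both repeat runs; inactive = the rest.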

Tests used:
[1] = system: TRPC4 beta (transient receptor potential cation channel C4), mouse; experiment: activators of mouse TRPC4 channel, confirmation, cell-based, Fluo4 calcium, HEK293 TRPC4beta/mu-opioid, duplicates, 10 µM (AID 2426); details: Fluo4 calcium fluorescence, at 10 µM; stronger effect = higher value;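 as to activation: percent rise of integrated ratio over buffer wells lacking compound which define 0%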
[2] = system: transient receptor potential cation channel C4 beta (TRPC4), mouse; experiment: activators of mouse TRPC4 channel, confirmation, cell-based, second round, Fluo4, HEK293 TRPC4beta/mu-opioid, 1 µM (AID 2461;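 active = primary screen active and over 50% activation in each of two duplicate runs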;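 as to activation: 0% = wells without test compound as baseline of integrated fluorescence ratio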); details: Fluo4 calcium fluorescence, at 1 µM; stronger effect = higher value
[3] = system: TRPC4 (transient receptor potential cation channel C4 beta), mouse; experiment: positive allosteric modulators of mouse TRPC4, confirmation, cell-based, second round, Fluo-4, HEK293 TRPC4beta/mu-opioid, 1 µM (AID 2554;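 active = primary screen hit whose fluorescence ratio, in both repeats, exceeds the weak agonist control mean by 3 SD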); details: DAMGO EC20, Fluo-4 calcium flux, at 1 µM; stronger effect = higher value
[4] = system: TRPC4 beta (transient receptor potential cation channel C4), mouse; experiment: positive allosteric modulators of mouse TRPC4, confirmation, cell-based, Fluo-4, HEK293 TRPC4beta/mu-opioid (AID 2555;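 active = primary screen hit whose calcium fluorescence ratio, in both repeats, exceeds the weak agonist control mean by 3 SD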); details: DAMGO EC20, Fluo-4 calcium flux, at 10 µM; stronger effect = higher value
[5] = biological target: Short transient receptor potential channel 4 (Mus musculus) (UniProt Q9QUQ5); experiment: inhibitors of mouse TRPC4 channel, confirmation, cell-based, Fluo4, HEK293 TRPC4beta/mu-opioid (AID 2636;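 active = calcium signal cut by more than 3 SD below the full-agonist control yet still positive, in both repeats and the earlier primary screen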); details: DAMGO, Fluo4 calcium flux, at 10 µM; stronger effect = higher value
Chain of Short transient receptor potential channel 4 (Mus musculus) (Q9QUQ5 whole entry, looked up): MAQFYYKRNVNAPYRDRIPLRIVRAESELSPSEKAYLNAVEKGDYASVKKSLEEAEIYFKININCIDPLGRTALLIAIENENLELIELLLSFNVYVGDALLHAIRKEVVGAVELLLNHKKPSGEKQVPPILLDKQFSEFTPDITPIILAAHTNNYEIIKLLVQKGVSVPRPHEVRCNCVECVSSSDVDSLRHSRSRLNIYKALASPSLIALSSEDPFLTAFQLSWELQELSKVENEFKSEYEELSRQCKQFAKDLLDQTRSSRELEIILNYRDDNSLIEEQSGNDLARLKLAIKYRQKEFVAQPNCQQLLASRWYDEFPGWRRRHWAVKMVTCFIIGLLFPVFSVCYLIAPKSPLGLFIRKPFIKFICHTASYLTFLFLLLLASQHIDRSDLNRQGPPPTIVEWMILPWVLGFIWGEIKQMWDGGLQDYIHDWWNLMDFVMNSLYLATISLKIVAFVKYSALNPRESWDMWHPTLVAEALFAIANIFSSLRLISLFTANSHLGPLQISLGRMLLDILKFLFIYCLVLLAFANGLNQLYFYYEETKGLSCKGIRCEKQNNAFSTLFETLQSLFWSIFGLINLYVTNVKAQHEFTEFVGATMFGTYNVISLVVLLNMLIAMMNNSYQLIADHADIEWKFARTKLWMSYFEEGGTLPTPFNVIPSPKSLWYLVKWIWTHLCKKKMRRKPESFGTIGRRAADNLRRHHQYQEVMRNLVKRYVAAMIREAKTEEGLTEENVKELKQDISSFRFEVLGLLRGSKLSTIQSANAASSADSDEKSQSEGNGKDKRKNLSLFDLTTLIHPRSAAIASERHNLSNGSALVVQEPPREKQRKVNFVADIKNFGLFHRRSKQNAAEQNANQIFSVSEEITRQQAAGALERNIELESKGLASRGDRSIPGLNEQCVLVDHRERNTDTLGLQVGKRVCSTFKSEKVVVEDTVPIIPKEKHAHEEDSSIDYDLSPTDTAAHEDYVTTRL

[6] = biological target: Short transient receptor potential channel 4 (Mus musculus) (UniProt Q9QUQ5); experiment: inhibitors of mouse TRPC4 channel, confirmation, cell-based, second round, Fluo4, HEK293 TRPC4beta/mu-opioid, 1 µM (AID 2637;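 active = calcium signal ratio cut to more than 3 SD under the fully stimulated control mean yet still positive, in both repeats and the primary screen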;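 as to inhibition: percent of integrated ratio relative to wells lacking test compound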); details: Fluo4 calcium flux, DAMGO, at 1 µM; stronger effect = higher value
[7] = biological target: Short transient receptor potential channel 4 (Mus musculus) (UniProt Q9QUQ5); experiment: TRPC4 positive allosteric modulators, dose response, cell-based, HEK293 TRPC4/mu-opioid, Fluo-4 calcium, EC20 DAMGO (AID 434941;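 active = earlier screen potentiator hit that boosts the TRPC4 ion channel at some dose, with a dose response; inactive = no potentiation, no dose response, or not a prior hit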;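 also: calcium entry triggered by an EC20 dose of DAMGO at the co-expressed mu-opioid receptor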)
[8] = biological target: Short transient receptor potential channel 6 (Mus musculus) (UniProt Q61143); experiment: inhibition of mouse TRPC6 channel, confirmation, selectivity assay for TRPC4 inhibitor project, cell-based, HEK293, membrane potential dye, duplicate (AID 434948;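 active = active in primary screen and both duplicates, each dropping signal beyond three positive-control SD with fluorescence still positive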); details: HEK293 TRPC6, membrane potential dye fluorescence, at 10 µM, stimulated with maximal-effect acetylcholine; stronger effect = higher value
Chain of Short transient receptor potential channel 6 (Mus musculus) (Q61143 whole entry, looked up): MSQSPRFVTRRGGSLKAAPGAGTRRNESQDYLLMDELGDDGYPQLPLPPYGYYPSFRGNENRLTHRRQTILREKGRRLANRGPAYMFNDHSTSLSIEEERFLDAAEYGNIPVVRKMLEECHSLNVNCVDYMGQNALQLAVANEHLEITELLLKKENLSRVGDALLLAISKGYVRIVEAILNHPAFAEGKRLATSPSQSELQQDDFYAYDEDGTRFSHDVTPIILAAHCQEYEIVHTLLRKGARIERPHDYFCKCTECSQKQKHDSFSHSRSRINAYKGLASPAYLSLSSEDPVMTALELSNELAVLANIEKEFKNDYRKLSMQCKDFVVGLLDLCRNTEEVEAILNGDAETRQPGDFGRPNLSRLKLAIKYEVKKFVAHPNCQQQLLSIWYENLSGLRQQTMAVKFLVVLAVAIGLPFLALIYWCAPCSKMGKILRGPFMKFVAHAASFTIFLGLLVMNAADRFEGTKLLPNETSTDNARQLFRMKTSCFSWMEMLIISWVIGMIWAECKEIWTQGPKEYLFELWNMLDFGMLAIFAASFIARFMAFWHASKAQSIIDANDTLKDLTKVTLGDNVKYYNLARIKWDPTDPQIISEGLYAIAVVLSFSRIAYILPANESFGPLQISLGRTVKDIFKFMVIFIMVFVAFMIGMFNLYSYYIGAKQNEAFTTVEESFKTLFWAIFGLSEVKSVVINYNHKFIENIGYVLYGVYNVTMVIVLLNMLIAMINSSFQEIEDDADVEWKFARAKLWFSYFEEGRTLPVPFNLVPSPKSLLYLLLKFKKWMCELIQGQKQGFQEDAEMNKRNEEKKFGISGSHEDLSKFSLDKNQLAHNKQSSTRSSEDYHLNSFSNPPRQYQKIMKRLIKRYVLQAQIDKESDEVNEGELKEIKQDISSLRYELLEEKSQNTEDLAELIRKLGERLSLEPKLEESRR

[9] = biological target: Short transient receptor potential channel 6 (Mus musculus) (UniProt Q61143); experiment: activation of mouse TRPC6 channel, confirmation, selectivity assay for TRPC4 activator project, cell-based, HEK293, membrane potential dye, duplicate (AID 434950;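 active = membrane potential signal rise above negative control mean plus 3 SD in both duplicates, also active in the earlier TRPC4 screen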;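 as to activation: 0% = buffer only wells and 100% = acetylcholine maximal-effect wells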); details: HEK293 TRPC6, membrane potential fluorescence, at 10 µM; stronger effect = higher value
[10] = biological target: Short transient receptor potential channel 6 (Mus musculus) (UniProt Q61143); experiment: TRPC6 potentiation by TRPC4 potentiator hits, confirmation, selectivity assay for TRPC4 potentiator project, HEK293 cells, membrane potential dye, duplicate (AID 434952;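 active = compound raising the membrane signal above positive-control mean plus 3 SD in both repeats, and a primary screen hit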); details: HEK293 TRPC6, membrane potential dye fluorescence, at 10 µM, maximal acetylcholine added after compound; stronger effect = higher value
[11] = biological target: Short transient receptor potential channel 4 (Mus musculus) (UniProt Q9QUQ5); experiment: calcium flux activators in TRPC4/5HT1a cells, counter-screen for TRPC4 activator project, cell-based, second counter screen, HEK293 TRPC4/5HT1a, Fluo-4 (AID 434977;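 active = calcium signal rise above buffer-control mean plus 5 SD in both duplicates, and also a hit in the primary screen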;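 as to activation: plate controls were assay buffer for no effect and maximal serotonin response for full effect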); details: Fluo-4 calcium flux, at 10 µM; stronger effect = higher value
[12] = calcium flux inhibitors in TRPC4/5HT1a cells, confirmation, counter-screen for TRPC4 inhibitor project, cell-based, second counter screen, HEK293 TRPC4/5HT1a, Fluo-4 (AID 434978;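 active = primary screen active whose calcium signal fell more than 3 SD beyond the full-serotonin control mean in both duplicate plates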;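 as to outcome: serotonin given first at submaximal then at maximal dose after compound preincubation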); details: Fluo-4 calcium flux, at 10 µM, serotonin added to trigger calcium flux; stronger effect = higher value
[13] = system: TRPC4 (mouse), co-expressed with 5HT1a in HEK293; experiment: calcium flux potentiators in TRPC4/5HT1a cells, confirmation, counter-screen for TRPC4 potentiator project, cell-based, second counter screen, HEK293 TRPC4/5HT1a, Fluo-4 (AID 434979;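 active = signal rise over 3 SD above mean of control wells given weak agonist, in both repeats and first screen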); details: Fluo-4 calcium flux, at 10 µM, serotonin added at its EC20 dose; stronger effect = higher value
[14] = calcium flux activation in mu-opioid HEK293 cells, confirmation, counter-screen for TRPC4 activator project, cell-based, HEK293 mu-opioid receptor line (AID 449723;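 active = hit in primary screen, with calcium signal over 5 SD above buffer well mean in both duplicates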;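 also: counter screen cells carry the mu-opioid receptor alone and lack TRPC4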); details: Fluo-4 calcium fluorescence, at 10 µM; stronger effect = higher value
[15] = calcium flux enhancement in mu-opioid HEK293 cells, confirmation, counter-screen for TRPC4 allosteric potentiator project, cell-based, HEK293 mu-opioid receptor line (AID 449724;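 active = calcium signal rise more than 3 SD above the low-dose agonist control mean, in both duplicate plates and the primary screen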); details: Fluo-4 calcium flux, at 10 µM, compound added before EC20 DAMGO stimulus; stronger effect = higher value

CCOC(=O)C1(CC2CC2)CCN(Cc2cn[nH]c2-c2ccccc2)CC1
active: inhibition [5] 97% | inhibition [6] 47% | activation [9] 91% | inhibition [12] 35.9%
inactive: outcome [1] | outcome [2] | outcome [3] | outcome [4] | outcome [7] | outcome [8] | outcome [10] | outcome [11] | outcome [13] | outcome [14] | outcome [15]

Cc1ccc(COn2c(-c3ccc(Cl)cc3Cl)nc3ncccc32)cc1
inactive: outcome [1] | outcome [2] | outcome [3] | outcome [4] | outcome [5] | outcome [6] | outcome [7] | outcome [8] | outcome [10] | outcome [11] | outcome [12] | outcome [13] | outcome [14] | outcome [15]
active: activation [9] 46%

CC1CCCN(CCOCCOc2ccccc2-c2ccccc2)C1 (stereo not given)
active: inhibition [5] 90% | inhibition [6] 53% | activation [9] 82% | inhibition [12] 30.7%
inactive: outcome [1] | outcome [2] | outcome [3] | outcome [4] | outcome [7] | outcome [8] | outcome [10] | outcome [11] | outcome [13] | outcome [14] | outcome [15]

C/C(=N/NC(=O)c1ccc(Cn2cccn2)o1)c1cccc(NC(=O)c2ccncc2)c1
inactive: outcome [2] | outcome [3] | outcome [4] | outcome [6] | outcome [7] | outcome [8] | outcome [10] | outcome [12] | outcome [13] | outcome [14] | outcome [15]
active: activation [1] 100% | inhibition [5] 97% | activation [9] 49% | activation [11] 11.3%

CC(=O)Nc1ccc(C2(c3ccc(NC(C)=O)cc3)C(=O)Nc3ccccc32)cc1
active: inhibition [5] 83% | inhibition [6] 61% | activation [9] 30%
inactive: outcome [1] | outcome [2] | outcome [3] | outcome [4] | outcome [7] | outcome [8] | outcome [10] | outcome [11] | outcome [12] | outcome [13] | outcome [14] | outcome [15]

C/C=C(\C)CN1CCC(n2nccc2NC(=O)CCc2ccccc2)CC1
inactive: outcome [1] | outcome [2] | outcome [3] | outcome [4] | outcome [7] | outcome [8] | outcome [10] | outcome [11] | outcome [12] | outcome [13] | outcome [14] | outcome [15]
active: inhibition [5] 97% | inhibition [6] 86% | activation [9] 58.5%

O=C(NC1CC1)C1=C[C@H](C2CCCCC2)C[C@H](OCc2ccc(CO)cc2)O1
active: activation [1] 337% | inhibition [5] 75% | activation [9] 41% | activation [11] 131% | inhibition [12] 9.94%
inactive: outcome [2] | outcome [3] | outcome [4] | outcome [6] | outcome [7] | outcome [8] | outcome [10] | outcome [13] | outcome [14] | outcome [15]

Cc1ccc(S(=O)(=O)NCCC(=O)NCC(c2ccco2)N2CCCCC2)cc1C (stereo not given)
inactive: outcome [2] | outcome [3] | outcome [4] | outcome [5] | outcome [7] | outcome [8] | outcome [10] | outcome [11] | outcome [12] | outcome [13] | outcome [14] | outcome [15]
active: activation [1] 82% | inhibition [6] 80% | activation [9] 37%

COc1cccc(CNCc2ccccn2)c1OC
active: activation [2] 56% | activation [9] 40%
inactive: outcome [1] | outcome [3] | outcome [4] | outcome [5] | outcome [6] | outcome [7] | outcome [8] | outcome [10] | outcome [11] | outcome [12] | outcome [13] | outcome [14] | outcome [15]

O=c1c2ccccc2[nH]c(=S)n1Cc1cccnc1
inactive: outcome [1] | outcome [2] | outcome [3] | outcome [4] | outcome [6] | outcome [7] | outcome [8] | outcome [9] | outcome [10] | outcome [11] | outcome [12] | outcome [13] | outcome [14] | outcome [15]
active: inhibition [5] 94%

COc1ccc2nc(NS(=O)(=O)c3ccc(NC(C)=O)cc3)sc2c1
active: inhibition [5] 73% | activation [9] 37.5%
inactive: outcome [1] | outcome [2] | outcome [3] | outcome [4] | outcome [6] | outcome [7] | outcome [8] | outcome [10] | outcome [11] | outcome [12] | outcome [13] | outcome [14] | outcome [15]

OCC1(CC2CCCCO2)CCN(Cc2nc3ccccc3[nH]2)CC1 (stereo not given)
inactive: outcome [1] | outcome [2] | outcome [3] | outcome [4] | outcome [6] | outcome [7] | outcome [8] | outcome [10] | outcome [11] | outcome [12] | outcome [13] | outcome [14] | outcome [15]
active: inhibition [5] 67% | activation [9] 26.5%

Cc1ccc(S(=O)(=O)Nc2cccc(C(=O)NCC(c3ccco3)N3CCCC3)c2)cc1F (stereo not given)
active: activation [1] 58% | inhibition [6] 67% | activation [9] 31.5%
inactive: outcome [2] | outcome [3] | outcome [4] | outcome [5] | outcome [7] | outcome [8] | outcome [10] | outcome [11] | outcome [12] | outcome [13] | outcome [14] | outcome [15]

Clc1ccc(COn2c(-c3ccc(Cl)cc3Cl)nc3ncccc32)cc1
inactive: outcome [2] | outcome [3] | outcome [4] | outcome [5] | outcome [6] | outcome [7] | outcome [8] | outcome [10] | outcome [11] | outcome [12] | outcome [13] | outcome [14] | outcome [15]
active: activation [1] 74% | activation [9] 54%
